Assay results as given in PubChem BioAssay.
Calls of active or inactive are those of the source.

Tests used:
[1] = tested on: Human papillomavirus type 1a protein E7 (residues 44-93); assay: small molecules binding HPV E7 44-93 – biochemical, small-molecule microarray, residues 44-93, 635 nm fluorescence, primary screen (AID 1108); conditions: fluorescence 635 nm, higher = more signal;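 also: E7 fragment applied at 1 µg/mL in TBST for 1 h at 4 C; score combines spot fluorescence with its signal to noise ratio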
[2] = hepatitis C replication reporter changes, two-sided – Huh7 cells, luciferase reporter, HCV replication inhibitor project, primary screen (AID 1109); conditions: Huh7 HCV replicon luciferase reporter, 48 h; higher = more signal;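 also: huh7 hepatoma cells harbouring a luciferase neomycin HCV replicon reporter; luciferase luminescence as measure of HCV replicon replication; test concentration not given here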
[3] = target: Left-right determination factor 2 (Homo sapiens) (UniProt O00292); assay: small molecules binding LEFTY2 protein – biochemical, small-molecule microarray, 635 nm fluorescence scan, primary screen (AID 1110); conditions: higher = more signal
[4] = target: Calmodulin-1 (Homo sapiens) (UniProt P0DP23); assay: small molecules binding calmodulin-1 with EGTA – biochemical, small-molecule microarray, Cy5-labelled CALM1, profiling panel (AID 1111); conditions: Cy5-CALM1 binding fluorescence, higher = more signal;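 also: labelled calmodulin applied in Tris saline Tween buffer holding calcium plus EGTA and DTT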
[5] = target: Calmodulin-1 (Homo sapiens) (UniProt P0DP23); assay: small molecules binding Ca-loaded calmodulin-1 – biochemical, small-molecule microarray, Cy5-labelled CALM1, plus calcium, artefact control for SMM control-protein annotation, profiling panel (AID 1112); conditions: Cy5-CALM1 binding fluorescence, higher = more signal;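 also: score merges spot fluorescence with signal to noise from triplicate slides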
[6] = probe aWnt5a binding to arrayed compounds – biochemical, biotinylated probe, 635/667 nm fluorescence, primary screen (AID 1113); conditions: small-molecule microarray, higher = more signal;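 also: score merges 667 nm fluorescence intensity with signal-to-noise per printed feature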
[7] = probe aShh binding to arrayed compounds – biochemical, biotinylated probe, 635/667 nm fluorescence, primary screen (AID 1114); conditions: small-molecule microarray, higher = more signal;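 also: probe is biotin-labelled aShh protein from a stem cell growth factor screen; measures binding of labelled protein to compounds printed on the slide; score merges feature fluorescence at 667 nm with signal-to-noise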
[8] = probe aNog binding to arrayed compounds – biochemical, biotinylated probe, 635/667 nm fluorescence, primary screen (AID 1115); conditions: small-molecule microarray, higher = more signal;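 also: probe is biotinylated aNog protein used at 0.15 µg/mL for 1 h at 4 C; z-score combines 667 nm fluorescence of each spot with its signal to noise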
[9] = target: Torsin-1A-interacting protein 1 (Homo sapiens) (UniProt Q5JTV8); assay: compound microarray binding of lysate hLAP1 – cell lysate, small-molecule microarray, COS7 lysate, 635/667 nm fluorescence, primary screen (AID 1116); conditions: 635 nm fluorescence, higher = more signal
[10] = target: Alpha-bungarotoxin (Bungarus multicinctus) (UniProt P60615); assay: compounds binding labelled alpha-BTX control protein – biochemical, small-molecule microarray, Alexa647 label, 635/667 nm fluorescence, artefact control for SMM control protein annotation, profiling panel (AID 1117); conditions: alpha-BTX-A647 binding fluorescence, higher = more signal
Albumin (Bos taurus) = Albumin (Bos taurus) (UniProt P02769); assay: compounds binding labelled BSA control protein – biochemical, small-molecule microarray, Alexa647 label, 635/667 nm fluorescence, artefact control for SMM control protein annotation, profiling panel (AID 1118); conditions: BSA-A647 binding, fluorescence 635 nm, higher = more signal;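 also: score merges 667 nm emission intensity and signal-to-noise per printed compound spot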
[11] = probe aXIP binding to arrayed compounds – biochemical, NeuroSMM set, 635/667 nm fluorescence, primary screen (AID 1119); conditions: small-molecule microarray, higher = more signal, called active from +8 up or from −8 down;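 also: probe is the protein aXip251-270 applied at 1 µg/mL to compound-printed slides; binding of probe to printed compounds measured as 667 nm fluorescence plus signal to noise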
[12] = probe aNOTCH3 binding on compound microarray – biochemical, small-molecule microarray, 635/667 nm fluorescence, primary screen (AID 1120); conditions: higher = more signal;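 also: probe is a biotin-tagged antibody raised against NOTCH3 rather than NOTCH3 protein; score merges spot fluorescence near 667 nm with spot signal to noise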
[13] = probe aNOTCH2 binding on compound microarray – biochemical, small-molecule microarray, 635/667 nm fluorescence, primary screen (AID 1121); conditions: higher = more signal;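 also: score merges feature fluorescence read at 667 nm with its signal to noise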
[14] = target: Carbonic anhydrase 2 (Homo sapiens) (UniProt P00918); assay: compounds binding carbonic anhydrase 2 – biochemical, small-molecule microarray, Alexa647-labelled CAII, profiling panel (AID 1122); conditions: CAII-A647 binding fluorescence, higher = more signal
[15] = COS7 lysate on small-molecule microarray, probe aHis, 635 nm (AID 1123); conditions: COS7 cell lysate, fluorescence, higher = more signal;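 also: z-score combines 667nm fluorescence intensity with signal-to-noise per printed compound spot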
[16] = probe aLAP1 signal on lysate-treated microarray – cell lysate, small-molecule microarray, COS7 lysate, primary screen (AID 1124); conditions: probe aLAP1, fluorescence, higher = more signal;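 also: lysate comes from COS7 cells expressing LAP1 and is applied at 0.3 µg/mL; score merges spot fluorescence near 667 nm with signal-to-noise over triplicate slides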
Sam68 (KHDRBS1) = assay: compounds binding KHDRBS1 protein – biochemical, small-molecule microarray, 635 nm fluorescence, primary screen (AID 1125); conditions: higher = more signal;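 also: score merges 667 nm channel intensity with signal to noise over triplicate slides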
[17] = tested on: Chordin-like protein 2 (CHRDL2); assay: compounds binding chordin-like 2 – biochemical, small-molecule microarray, 635 nm fluorescence, primary screen (AID 1126); conditions: fluorescence 635 nm, higher = more signal;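 also: printed compound slides probed with Chrdl2 protein at 4 µg/mL for 1 h at 4 C; score merges 667 nm emission intensity with signal to noise over three replicate slides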
[18] = target: Concanavalin-A (Canavalia ensiformis) (UniProt P02866); assay: compounds binding concanavalin A lectin – biochemical, small-molecule microarray, Alexa647 label, 635 nm, artefact control for SMM control protein annotation, primary screen (AID 1127); conditions: ConA-A647 binding fluorescence, higher = more signal;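 also: z combines 667 nm emission intensity with signal-to-noise across three replicate slides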
Sequence of Concanavalin-A (Canavalia ensiformis) (P02866 whole entry, looked up): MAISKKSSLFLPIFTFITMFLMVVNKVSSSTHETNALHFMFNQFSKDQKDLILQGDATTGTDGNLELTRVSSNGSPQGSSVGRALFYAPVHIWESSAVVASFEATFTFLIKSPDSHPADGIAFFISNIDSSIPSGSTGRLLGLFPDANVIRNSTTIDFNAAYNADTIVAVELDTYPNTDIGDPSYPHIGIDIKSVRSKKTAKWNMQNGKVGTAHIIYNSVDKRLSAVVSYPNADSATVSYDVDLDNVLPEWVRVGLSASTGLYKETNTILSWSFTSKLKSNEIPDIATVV

Sequence of Alpha-bungarotoxin (Bungarus multicinctus) (P60615 whole entry, looked up): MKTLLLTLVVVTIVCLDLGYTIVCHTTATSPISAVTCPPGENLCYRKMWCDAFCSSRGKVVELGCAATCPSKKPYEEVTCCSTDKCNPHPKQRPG
Sequence of Torsin-1A-interacting protein 1 (Homo sapiens) (Q5JTV8 whole entry, looked up): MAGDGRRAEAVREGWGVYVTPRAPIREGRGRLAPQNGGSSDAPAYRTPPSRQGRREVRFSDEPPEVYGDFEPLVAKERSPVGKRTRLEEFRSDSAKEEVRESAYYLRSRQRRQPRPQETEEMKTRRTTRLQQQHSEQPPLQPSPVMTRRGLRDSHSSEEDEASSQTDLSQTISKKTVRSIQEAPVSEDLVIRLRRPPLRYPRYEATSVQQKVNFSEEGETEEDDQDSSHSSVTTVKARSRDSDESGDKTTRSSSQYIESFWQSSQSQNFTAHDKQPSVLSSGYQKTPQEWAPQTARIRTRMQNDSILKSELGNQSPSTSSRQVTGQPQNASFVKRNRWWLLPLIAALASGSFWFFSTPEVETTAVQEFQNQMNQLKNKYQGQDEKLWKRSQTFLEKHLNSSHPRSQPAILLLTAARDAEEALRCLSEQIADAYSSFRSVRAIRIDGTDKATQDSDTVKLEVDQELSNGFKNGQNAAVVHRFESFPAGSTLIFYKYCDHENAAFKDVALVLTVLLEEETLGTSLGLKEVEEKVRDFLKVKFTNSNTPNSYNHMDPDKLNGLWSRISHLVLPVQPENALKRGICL
Sequence of Left-right determination factor 2 (Homo sapiens) (O00292 whole entry, looked up): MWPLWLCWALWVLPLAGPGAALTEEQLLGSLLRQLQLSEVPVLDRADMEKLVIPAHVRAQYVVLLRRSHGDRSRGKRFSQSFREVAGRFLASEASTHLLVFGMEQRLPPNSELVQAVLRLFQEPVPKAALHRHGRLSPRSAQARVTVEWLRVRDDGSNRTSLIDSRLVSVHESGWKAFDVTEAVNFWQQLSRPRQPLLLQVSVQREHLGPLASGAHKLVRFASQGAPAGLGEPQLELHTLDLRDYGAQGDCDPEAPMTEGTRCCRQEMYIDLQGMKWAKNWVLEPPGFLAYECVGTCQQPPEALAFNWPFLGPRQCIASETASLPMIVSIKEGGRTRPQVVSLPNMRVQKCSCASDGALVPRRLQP
Sequence of Albumin (Bos taurus) (P02769 whole entry, looked up): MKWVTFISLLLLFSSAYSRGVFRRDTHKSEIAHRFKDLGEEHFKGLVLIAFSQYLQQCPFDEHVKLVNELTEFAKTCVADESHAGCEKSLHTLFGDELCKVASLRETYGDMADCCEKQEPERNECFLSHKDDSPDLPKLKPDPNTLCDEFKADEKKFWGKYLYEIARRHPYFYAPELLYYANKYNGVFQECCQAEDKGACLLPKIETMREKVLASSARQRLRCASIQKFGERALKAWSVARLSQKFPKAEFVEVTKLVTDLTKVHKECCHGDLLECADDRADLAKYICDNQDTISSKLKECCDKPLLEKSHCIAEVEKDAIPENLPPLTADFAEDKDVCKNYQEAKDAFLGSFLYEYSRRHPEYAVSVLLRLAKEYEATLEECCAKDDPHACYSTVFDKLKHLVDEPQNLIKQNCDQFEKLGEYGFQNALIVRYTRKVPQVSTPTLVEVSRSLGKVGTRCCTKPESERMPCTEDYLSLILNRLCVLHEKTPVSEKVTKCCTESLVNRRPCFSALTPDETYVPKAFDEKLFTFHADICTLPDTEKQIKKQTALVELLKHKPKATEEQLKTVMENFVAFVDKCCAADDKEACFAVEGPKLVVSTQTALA

Row | Compound | composite z-score [1] | z-score [2] | composite z-score [3] | composite z-score [4] | composite z-score [5] | composite z-score [6] | composite z-score [7] | composite z-score [8] | composite z-score [9] | composite z-score [10] | composite z-score (Albumin (Bos taurus)) | composite Z-score [11] | composite z-score [12] | composite z-score [13] | composite z-score [14] | composite z-score [15] | composite z-score [16] | composite z-score (Sam68 (KHDRBS1)) | composite z-score [17] | composite z-score [18]
1 | COCC(=C=CC[C@@H](O)c1ccccc1OCCO)C[C@@H](O)c1ccccn1 | 0.968 | -0.979 | 0.289 | -0.153 | -0.514 | -0.124 | -0.0119 | 0.099 | -0.246 | 0.34 | -0.203 | -0.422 (inactive) | -0.0043 | -0.117 | 0.777 | 1.28 | 0.583 | 0.86 | -0.0696 | 0.742
2 | O=C(Nc1cc(Br)ccc1C(=O)NCc1cccc(O)c1)c1ccccc1 | 0.27 | -2.32 | 0.547 | 1.48 | 0.22 | 0.0297 | -0.252 | -0.75 | 0.888 | 1.36 | 0.8 | -0.0662 (inactive) | 0.151 | -0.0901 | 0.62 | 0.891 | 0.808 | 0.778 | 0.279 | 1.18
3 | Cc1ccc(-c2cccc(=O)o2)cc1 | -1.01 | 0.488 | 0.418 | -1.18 | -0.802 | -0.145 | -0.138 | 0.11 | -0.101 | -0.391 | -0.682 | -1.14 (inactive) | -0.15 | -0.108 | -0.501 | 0.0688 | 0.258 | -1.39 | 0.183 | -0.413
4 | Cc1ccccc1C(O)C1C=CC2C(=O)N(Cc3ccccc3)C(=O)C2N1n1cnnc1 (stereo not given) | 1.29 | -0.364 | -0.305 | 0.0712 | -0.535 | 0.0388 | 0.108 | 0.2 | 0.542 | 0.611 | 0.756 | 0.358 (inactive) | 0.159 | -0.137 | 0.71 | 0.774 | -0.0065 | 1.01 | -0.317 | 0.71
5 | COC(=O)c1ccc(OC)c(/C=C\CC(CCc2ccccc2)OC(C)=O)c1 (stereo not given) | -0.498 | -1.1 | -0.274 | -0.42 | -0.134 | -0.152 | -0.214 | -0.192 | -0.343 | 0.516 | 0.804 | -0.376 (inactive) | -0.272 | -0.196 | 0.557 | -0.14 | 0.275 | -0.0896 | 0.204 | 0.0426
6 | CO[C@H]1O[C@H](CO)[C@@H](OC(=O)Nc2cccc(F)c2)[C@H](OC(=O)Nc2ccc3c(c2)OCO3)[C@H]1OC(=O)Nc1ccc2c(c1)OCO2 | 1.12 | -1.37 | 0.0115 | 0.67 | -0.957 | -0.0735 | 0.0469 | 0.201 | 3.02 | 0.972 | 0.445 | 0.859 (inactive) | 0.0225 | -0.0508 | 0.728 | 2.23 | 0.315 | 1.3 | 0.163 | 0.731
